Calls of active or inactive are those of the source.

The subject of test [1] is Human papillomavirus type 1a protein E7 (residues 44-93). As to the kind of experiment: HPV1a E7 fragment binders on microarrays, primary screen, biochemical, small-molecule microarray, residues 44-93, 635 nm fluorescence (AID 1108).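 Note: E7 fragment applied at 1 µg/mL in TBST for 1 h at 4 C; score combines spot fluorescence with its signal to noise ratio.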 Particulars: small-molecule microarray binding, fluorescence 635 nm; higher = more signal.
The nature of test [2]: modulators of HCV replicon luciferase signal, primary screen, HCV replication inhibitor project, Huh7 cells, luciferase reporter (AID 1109).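 Note: huh7 hepatoma cells harbouring a luciferase neomycin HCV replicon reporter; luciferase luminescence as measure of HCV replicon replication; test concentration not given here.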 The conditions noted are these: 48 h, higher = more signal. (A replicon is a self-replicating genome or part of one, used to study replication in cells.)
Test [3] concerns the target Left-right determination factor 2 (Homo sapiens) (UniProt O00292). The test can be described thus: LEFTY2 binders on small-molecule microarrays, primary screen, biochemical, small-molecule microarray, 635 nm fluorescence scan (AID 1110). Particulars: LEFTY2 binding, higher = more signal.
For test [4], the target named is Calmodulin-1 (Homo sapiens) (UniProt P0DP23). As to the kind of experiment: CALM1 binders on microarrays, EGTA buffer, profiling panel, biochemical, small-molecule microarray, Cy5-labelled CALM1 (AID 1111).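 Note: labelled calmodulin applied in Tris saline Tween buffer holding calcium plus EGTA and DTT.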 The conditions noted are these: Cy5-CALM1 binding fluorescence, higher = more signal.
For test [5] the target is unchanged. The test can be described thus: calcium-bound CALM1 binders on microarrays, profiling panel, artefact control for SMM control-protein annotation, biochemical, small-molecule microarray, Cy5-labelled CALM1, plus calcium (AID 1112).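 Note: score merges spot fluorescence with signal to noise from triplicate slides.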 Particulars: Cy5-CALM1 binding fluorescence, higher = more signal.
Test [6] is described as follows: small-molecule microarray binders of probe aWnt5a, primary screen, biochemical, biotinylated probe, 635/667 nm fluorescence (AID 1113).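 Note: score merges 667 nm fluorescence intensity with signal-to-noise per printed feature.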 The conditions noted are these: higher = more signal.
The nature of test [7]: small-molecule microarray binders of probe aShh, primary screen, biochemical, biotinylated probe, 635/667 nm fluorescence (AID 1114).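 Note: probe is biotin-labelled aShh protein from a stem cell growth factor screen; measures binding of labelled protein to compounds printed on the slide; score merges feature fluorescence at 667 nm with signal-to-noise.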 Particulars: higher = more signal.
Test [8] is described as follows: small-molecule microarray binders of probe aNog, primary screen, biochemical, biotinylated probe, 635/667 nm fluorescence (AID 1115).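 Note: probe is biotinylated aNog protein used at 0.15 µg/mL for 1 h at 4 C; z-score combines 667 nm fluorescence of each spot with its signal to noise.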 Particulars: higher = more signal.
The target in test [9] is Torsin-1A-interacting protein 1 (Homo sapiens) (UniProt Q5JTV8). The test can be described thus: LAP1 binders from COS7 cell lysate, primary screen, small-molecule microarray, 635/667 nm fluorescence (AID 1116). The conditions noted are these: COS7-hLAP1 lysate binding, 635 nm fluorescence, higher = more signal.
Torsin-1A-interacting protein 1 (Homo sapiens), sequence (Q5JTV8 whole entry, looked up): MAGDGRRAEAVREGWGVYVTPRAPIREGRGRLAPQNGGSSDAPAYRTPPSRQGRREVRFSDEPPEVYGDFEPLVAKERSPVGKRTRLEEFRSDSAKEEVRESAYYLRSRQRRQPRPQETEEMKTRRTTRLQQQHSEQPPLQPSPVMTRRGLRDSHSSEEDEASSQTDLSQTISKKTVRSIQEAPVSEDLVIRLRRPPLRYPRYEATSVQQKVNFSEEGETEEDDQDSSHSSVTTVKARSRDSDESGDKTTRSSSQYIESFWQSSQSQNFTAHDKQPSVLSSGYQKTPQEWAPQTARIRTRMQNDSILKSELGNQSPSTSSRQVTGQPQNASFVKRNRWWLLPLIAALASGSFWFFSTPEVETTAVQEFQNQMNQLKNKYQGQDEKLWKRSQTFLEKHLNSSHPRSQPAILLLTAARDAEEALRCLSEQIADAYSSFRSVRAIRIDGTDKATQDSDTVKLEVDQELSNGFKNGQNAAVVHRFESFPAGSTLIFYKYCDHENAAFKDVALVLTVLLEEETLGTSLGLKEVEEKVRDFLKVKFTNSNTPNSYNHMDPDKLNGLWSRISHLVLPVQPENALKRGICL
For test [10], the target named is Alpha-bungarotoxin (Bungarus multicinctus) (UniProt P60615). As to the kind of experiment: alpha-bungarotoxin binders on microarray, profiling panel, artefact control for SMM control protein annotation, biochemical, small-molecule microarray, Alexa647 label, 635/667 nm fluorescence (AID 1117). Particulars: alpha-BTX-A647 binding fluorescence, higher = more signal.
Alpha-bungarotoxin (Bungarus multicinctus), sequence (P60615 whole entry, looked up): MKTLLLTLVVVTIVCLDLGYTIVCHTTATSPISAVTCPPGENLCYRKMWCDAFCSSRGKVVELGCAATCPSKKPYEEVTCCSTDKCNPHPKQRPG

In the next test the target is Albumin (Bos taurus) (UniProt P02769). The test can be described thus: bovine serum albumin binders on microarray, profiling panel, artefact control for SMM control protein annotation, biochemical, small-molecule microarray, Alexa647 label, 635/667 nm fluorescence (AID 1118).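 Note: score merges 667 nm emission intensity and signal-to-noise per printed compound spot.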 Particulars: BSA-A647 binding, fluorescence 635 nm, higher = more signal.
Albumin (Bos taurus), sequence (P02769 whole entry, looked up): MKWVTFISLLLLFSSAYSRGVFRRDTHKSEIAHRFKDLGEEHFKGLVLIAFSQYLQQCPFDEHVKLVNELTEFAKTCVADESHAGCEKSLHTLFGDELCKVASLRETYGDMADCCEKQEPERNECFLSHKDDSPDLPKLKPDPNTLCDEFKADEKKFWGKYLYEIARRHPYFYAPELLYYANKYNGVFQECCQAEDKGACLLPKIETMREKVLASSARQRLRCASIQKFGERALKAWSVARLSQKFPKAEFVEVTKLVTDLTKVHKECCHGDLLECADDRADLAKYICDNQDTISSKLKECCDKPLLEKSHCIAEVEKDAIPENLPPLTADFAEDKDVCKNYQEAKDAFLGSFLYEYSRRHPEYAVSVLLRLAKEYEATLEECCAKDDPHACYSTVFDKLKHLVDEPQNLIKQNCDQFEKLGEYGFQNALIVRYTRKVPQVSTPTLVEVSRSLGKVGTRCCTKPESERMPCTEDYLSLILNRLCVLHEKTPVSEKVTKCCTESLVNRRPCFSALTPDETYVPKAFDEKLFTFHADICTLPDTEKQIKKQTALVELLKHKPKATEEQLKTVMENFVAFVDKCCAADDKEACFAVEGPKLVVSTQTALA
Test [11] in a line: small-molecule microarray binders of probe aXIP, primary screen, biochemical, NeuroSMM set, 635/667 nm fluorescence (AID 1119).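 Note: probe is the protein aXip251-270 applied at 1 µg/mL to compound-printed slides; binding of probe to printed compounds measured as 667 nm fluorescence plus signal to noise.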 The conditions noted are these: higher = more signal, called active from +8 up or from −8 down.
A short description of test [12]: small-molecule binders of probe aNOTCH3, primary screen, biochemical, small-molecule microarray, 635/667 nm fluorescence (AID 1120).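 Note: probe is a biotin-tagged antibody raised against NOTCH3 rather than NOTCH3 protein; score merges spot fluorescence near 667 nm with spot signal to noise.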 The conditions noted are these: higher = more signal.
Test [13] can be described thus: small-molecule binders of probe aNOTCH2, primary screen, biochemical, small-molecule microarray, 635/667 nm fluorescence (AID 1121).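 Note: score merges feature fluorescence read at 667 nm with its signal to noise.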 The conditions noted are these: higher = more signal.
In test [14] the target is Carbonic anhydrase 2 (Homo sapiens) (UniProt P00918). As to the kind of experiment: CAII small-molecule binders, profiling panel, biochemical, small-molecule microarray, Alexa647-labelled CAII (AID 1122). Particulars: CAII-A647 binding fluorescence, higher = more signal.
Test [15] in a line: COS7 lysate on small-molecule microarray, probe aHis, 635 nm (AID 1123).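 Note: z-score combines 667nm fluorescence intensity with signal-to-noise per printed compound spot.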 The conditions noted are these: COS7 cell lysate, fluorescence, higher = more signal.
The nature of test [16]: compound binding in COS7 lysate, probe aLAP1, primary screen, cell lysate, small-molecule microarray (AID 1124).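 Note: lysate comes from COS7 cells expressing LAP1 and is applied at 0.3 µg/mL; score merges spot fluorescence near 667 nm with signal-to-noise over triplicate slides.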 Particulars: probe aLAP1, fluorescence, higher = more signal.
The next test deals with Sam68 (KHDRBS1). As to the kind of experiment: Sam68 small-molecule binders, primary screen, biochemical, small-molecule microarray, 635 nm fluorescence (AID 1125).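 Note: score merges 667 nm channel intensity with signal to noise over triplicate slides.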 Particulars: small-molecule microarray binding, higher = more signal.
The test system of test [17] is Chordin-like protein 2 (CHRDL2). The test can be described thus: CHRDL2 small-molecule binders, primary screen, biochemical, small-molecule microarray, 635 nm fluorescence (AID 1126).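 Note: printed compound slides probed with Chrdl2 protein at 4 µg/mL for 1 h at 4 C; score merges 667 nm emission intensity with signal to noise over three replicate slides.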 Particulars: small-molecule microarray binding, fluorescence 635 nm; higher = more signal.
Test [18] addresses Concanavalin-A (Canavalia ensiformis) (UniProt P02866). The test can be described thus: ConA small-molecule binders, primary screen, artefact control for SMM control protein annotation, biochemical, small-molecule microarray, Alexa647 label, 635 nm (AID 1127).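 Note: z combines 667 nm emission intensity with signal-to-noise across three replicate slides.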 The conditions noted are these: ConA-A647 binding fluorescence, higher = more signal.

Concanavalin-A (Canavalia ensiformis), sequence (P02866 whole entry, looked up): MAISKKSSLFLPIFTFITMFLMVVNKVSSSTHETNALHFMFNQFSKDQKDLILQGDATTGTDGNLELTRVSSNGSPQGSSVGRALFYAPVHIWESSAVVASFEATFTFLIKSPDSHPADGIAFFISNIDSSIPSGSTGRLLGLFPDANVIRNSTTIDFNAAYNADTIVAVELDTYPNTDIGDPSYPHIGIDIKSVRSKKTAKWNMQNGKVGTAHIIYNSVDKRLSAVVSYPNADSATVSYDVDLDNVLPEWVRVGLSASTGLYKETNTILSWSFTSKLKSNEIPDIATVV
Left-right determination factor 2 (Homo sapiens), sequence (O00292 whole entry, looked up): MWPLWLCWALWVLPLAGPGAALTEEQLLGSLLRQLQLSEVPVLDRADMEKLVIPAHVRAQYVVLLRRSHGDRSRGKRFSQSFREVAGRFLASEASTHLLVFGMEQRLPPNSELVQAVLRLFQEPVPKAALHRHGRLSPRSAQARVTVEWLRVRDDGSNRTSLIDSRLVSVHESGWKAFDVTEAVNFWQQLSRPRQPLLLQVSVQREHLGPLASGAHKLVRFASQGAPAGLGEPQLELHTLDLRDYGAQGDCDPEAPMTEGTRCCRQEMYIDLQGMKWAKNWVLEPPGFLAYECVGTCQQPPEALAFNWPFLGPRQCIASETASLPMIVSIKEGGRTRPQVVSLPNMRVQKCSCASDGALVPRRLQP

Regarding `CC(C)CCC[C@@H](C)[C@H]1CC[C@@]2(C)C3=C(CC[C@]12C)[C@@]1(C)CC[C@H](OC(=O)C(C)(C)C)C(C)(C)C1CC3` (stereo not given in full), the composite z-score is 0.506 in test [1]; 0.502 in [3]; 0.0548 in test [4]; -0.718 in test [5]; -0.0792 in test [6]; -0.134 in test [7]. Moreover, the composite z-score in test [8] was -0.705; in [9] it was -0.0812; in test [10] it was 0.448; in the test with Albumin (Bos taurus) it was -0.0648; in test [12], -0.0396; in [13], -0.191. In addition, the composite z-score in test [14] is -0.0485; in [15], 1.25; in test [16], -0.0838; in the test with Sam68 (KHDRBS1) it was 0.657; in [17] it was 0.547; in test [18], 0.632. The z-score in [2] is -0.435. Moreover, the composite Z-score in test [11] is -0.598 (inactive).
Take `COC(=O)[C@@]1(Cc2ccc(OC)cc2)[C@H]2c3cc(C(=O)N(C)C)n(Cc4cc(C)n(C)n4)c3C[C@H]2CN1C(=O)c1ccccc1`: the composite z-score is 1.52 in test [1]; -0.198 in test [3]; 0.239 in test [4]; 0.529 in test [5]; 0.596 in [6]; 0.964 in [7]. The composite z-score was 1.11 in test [8]; 1.2 in test [9]; -0.329 in test [10]; 0.19 in the test with Albumin (Bos taurus); 0.166 in [12]; 0.0736 in test [13]. Also, the composite z-score is 0.88 in [14]; 3.4 in test [15]; 0.898 in test [16]; 1.06 in the test on Sam68 (KHDRBS1); -0.285 in [17]; -0.307 in [18]. The z-score in test [2] was -0.952. In addition, in test [11], the composite Z-score was 0.638 (inactive).
With `CCC[C@@H]1C[C@@]1(CCC)[C@@H](NC(=O)c1ccco1)c1ccc(Cl)cc1`, the composite z-score in test [1] was -1.06; in [3] it was -0.936; in test [4], -0.177; in [5], 0.0344; in [6] it was -0.252; in test [7], 0.254. Further, the composite z-score in test [8] was 0.756; in [9], -0.678; in [10] it was -0.0776; with Albumin (Bos taurus), -0.638; in [12], -0.173; in [13], -0.0324. For the same molecule, the composite z-score in [14] is -0.464; in [15], -0.241; in test [16] it was -0.0117; in the test on Sam68 (KHDRBS1) it was -1.48; in [17], -0.493; in test [18], -0.517. This molecule showed a z-score in test [2] of -0.49. Also, in test [11], the composite Z-score is -0.392 (inactive).
`CC1C=C(CCCO)C=C(C(=O)OCCS(C)(=O)=O)C(C(=O)OCCS(C)(=O)=O)=CN1Cc1cccc(OC(F)(F)F)c1` (stereo not given): the composite z-score is 1.11 in test [1]; -0.152 in test [3]; 1.7 in [4]; 1.09 in [5]; 0.027 in [6]; 0.481 in test [7]. Besides, the composite z-score in [8] was determined as 1.27; in [9], 2.99; in [10], 0.761; in the test with Albumin (Bos taurus), 1.03; in test [12] it was 0.0929; in test [13] it was 0.0231. Further, the composite z-score is 0.749 in test [14]; 2.22 in [15]; 1.11 in [16]; 1.21 in the test with Sam68 (KHDRBS1); -0.815 in test [17]; 1.08 in test [18]. The z-score in [2] is -1.82. For the same molecule, in test [11], the composite Z-score is -0.115 (inactive).
As to `NCCCCCCNC(=O)[C@H]1C[C@H]2C(=O)N3CCC[C@H]3C(=O)N2[C@H]1c1ccc(O)cc1`, the composite z-score in [1] is -0.0863; in test [3], 0.55; in test [4] it was 0.192; in test [5], 0.102; in test [6], 0.15; in test [7], -0.0441. Moreover, the composite z-score is -0.28 in test [8]; 0.999 in test [9]; 1.05 in test [10]; 0.425 with Albumin (Bos taurus); -0.0362 in test [12]; -0.201 in test [13]. For the same molecule, the composite z-score came to 0.722 in [14]; 0.307 in test [15]; 0.597 in test [16]; 0.644 in the test with Sam68 (KHDRBS1); 0.777 in test [17]; 0.998 in test [18]. For the same molecule, the z-score in [2] was determined as 0.0433. Also, the composite Z-score in test [11] is 2.61 (inactive).

The record behind these values is PubChem BioAssay.
